Measurements from PubChem BioAssay (NCI).
Compounds without any hit were thinned out: in the full panel of roughly 83,000, 20% have a hit.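 Percent growth is the endpoint: 0 to 100 indicates growth inhibition (40 means 60% inhibition), 0 means no net growth, and negative values indicate cell death.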 The source made the active and inactive calls. Rule for the calls: active = growth percent below 10; inactive = the rest.

tested on: A498 renal; assay: NCI-60 one-dose screen, 48 h (100 = growth as untreated, 0 = no growth, -100 = all killed); details: 10 µM unless noted

SMILES	growth
Cc1ncc(C(=O)Nc2ccc(CN3CCN(C)CC3)c(C(F)(F)F)c2)cc1C#Cc1cnc(NC2CC2)c2ncccc12	-60.4% (active)
COc1cc(NC(C)CCCN)c2nccc(C)c2c1OC (stereo not given)	83.7% (inactive)
CCOC(=O)CCCCCCCCC(=O)OCC	93.9% (inactive)
CCCCCCCCC/C(=N\NC(=O)c1ccncc1)c1ccc(O)c(O)c1O	45% (inactive)
C/C=C(/C)C(=O)OC1C=C(CO)C(=O)C(OC(=O)C2(C)OC2C)C1C(C)C (stereo not given)	1.46% (active)
Cc1nc(NC(=O)NC2CCCCC2)sc1C(=O)NN	118% (inactive)
COc1ccc(Cn2cc3c(c2-c2ccc(OC)cc2)CCc2cnoc2-3)cc1	3.78% (active)
CCOC(=O)CSSCC(=O)OCC	118% (inactive)
O=C(N/N=C/c1cc(Cl)ccc1O)C(=O)N/N=C/c1cc(Cl)ccc1O	81.3% (inactive)
Nc1nc2c(c3cnccc13)C(c1cccc(Br)c1)Cc1cnccc1-2 (stereo not given)	-10.6% (active)
COc1ccc(Cn2cc3c(c2-c2ccc(O)cc2)CCc2cnoc2-3)cc1	-1.96% (active)
COc1cccc(CNC(=O)c2cccc(C3CC(=O)c4c(cc(OC)c(OC)c4OC)O3)c2)c1 (stereo not given)	81.7% (inactive)
COc1nc(OC)nc(-c2cc(-c3cc(OC)c(OC)c(OC)c3)no2)n1	82.5% (inactive)
O=C(N/N=C/c1ccccc1Cl)c1cccc2ccccc12	85.4% (inactive)
CCCCCCCCCC[N+](C)(C)C	32.9% (inactive)
Cc1nc2c(nnn2-c2ccccc2)c2nc(-c3ccc(Cl)cc3)oc(=O)c12	105% (inactive)
Cc1nc(N)sc1C(=O)NCCO	119% (inactive)
CCCCCCCCCCCCCCCCC(=O)O.CCCCCCCCCCCCCCCCCC(=O)O.CCCCCCCCCCCCCCCCCC(=O)O.CCCCCCCCCCCCCCCCCC(=O)O.CCCCCCCCCCCCCCCCCC(=O)O.CO[CH-]OC12COC1CC(O)C1(C)C(O)C(OC(C)O)C3=C(C)C(OC(=O)C(O)C([NH-])c4ccccc4)CC(O)(C(OC(=O)c4ccccc4)C21)C3(C)C.[Cu+].[Zn].[Zn].[Zn].[Zn].[Zn] (stereo not given)	45.6% (inactive)
O=S(=O)(O)CCI	90.7% (inactive)
CC1(C)NCCC[C@]2(C)[C@H]3CC=C4[C@@H]5C[C@](C)(COC(=O)c6ccccc6C(=O)O)CC[C@]5(C)CC[C@@]4(C)[C@]3(C)CC[C@@H]12	107% (inactive)

SMILES	growth
c1ccc2[nH]c(-c3ccc(OCCCCCOc4ccc(-c5nc6ccccc6[nH]5)cc4)cc3)nc2c1	143% (inactive)
COc1nc(OC)nc(-c2cc(C(=O)c3ccc(Br)cc3)n3cc(C)cc(C)c23)n1	71.3% (inactive)
CN1CCN(Cc2ccc(NC(=O)c3ccc(C#Cc4c(N)ncc5ccc(F)cc45)cc3)cc2C(F)(F)F)CC1	77.9% (inactive)
CC(C)(C)OC(=O)N1C/C(=C\c2ccccc2)C(=O)/C(=C/c2ccccc2)C1	101% (inactive)
O=C(CN1C(=O)NC(c2ccccc2)(c2ccccc2)C1=O)c1ccc(N2CCCC2)cc1	61.9% (inactive)
C[C@H]1C[C@@H](n2cnc3c(N)nccc32)[C@H](O)[C@@H]1O	120% (inactive)
Cc1nc2c(nnn2-c2ccccc2)c2nc(-c3ccccc3)oc(=O)c12	98.6% (inactive)
COc1cc2oc(-c3ccc(NC(=O)c4ccccc4)cc3)cc(=O)c2c(OC)c1OC	90.9% (inactive)
COc1cccc2c1n([O-])c1cccc(OC)c1[n+]2=O	106% (inactive)
CC1C(=O)CCCC1=O	138% (inactive)
Oc1ccccc1/C=N/N=C/c1c(O)ccc2ccccc12	123% (inactive)
FC(F)(F)c1cccc(-c2[nH]ncc2-c2nnnn2-c2ccccc2)c1	43.4% (inactive)
Nc1ccc(S(=O)(=O)c2ccc(NO)cc2)cc1	114% (inactive)
Nc1ccc(S(=O)(=O)Nc2cc(F)cc(F)c2)cc1	95% (inactive)
CC(C)(C)c1ccc([I+]c2ccc(C(C)(C)C)cc2)cc1	-2.59% (active)
O=C1NCCN1/N=C/c1c(Cl)nc2n1CCS2	156% (inactive)
CC(=O)OCC1O[C@@H](OC(C)=O)[C@@H](NC(=O)NS(=O)(=O)c2ccccc2)C(OC(C)=O)[C@@H]1OC(C)=O (stereo not given in full)	71.9% (inactive)
COc1ccc(Cn2cc3c(c2-c2ccccc2)CCc2cnoc2-3)cc1OC	18.5% (inactive)
CCn1cc(C(=O)O)c(=O)c2cc(F)c(N3CCN(S(=O)(=O)c4ccc(Cl)cc4)CC3)cc21	-6.18% (active)
Cc1ccc(C(=O)Nc2ccc(CN3CCN(C)CC3)c(C(F)(F)F)c2)cc1C#Cc1cnc(N)c2ccc(C#N)cc12	35.7% (inactive)
